Composite z-score data for 25 compounds are collected here from PubChem BioAssay.

For this assay, the system named is Wnt5a (protein binding on small-molecule microarray). The assay is described as follows: Wnt5a binders on small-molecule microarray, primary screen, biophysical, 635/667 nm fluorescence (AID 1142).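 Note: fluorescence read at 667 nm with signal to noise per printed feature.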 The settings on record: 635 nm fluorescence, higher = more signal.
As to `O=C1[C@H]2[C@H]3[C@H](O)[C@H](O)CC(=NOC[C@@H](O)COCc4ccco4)[C@@H]3CC[C@H]2C(=O)N1Cc1ccccc1`, the composite z-score is -0.0051. On to `O=C1[C@H]2CCn3c(=O)n(-c4ccccc4)c(=O)n3[C@H]2[C@H](O)[C@@H]2O[C@H]12`, for which the composite z-score was 0.0253. Then `CON=C[C@@H](OC)[C@H](C)C=CCC(=O)OC`, with -0.115. With `CC(C)=CCCC(C)=CCON=C1C[C@@H](O)[C@@H](O)[C@@H]2[C@@H]3C(=O)N(Cc4ccc5c(c4)OCO5)C(=O)[C@@H]3CC[C@@H]12` the figure was -0.0188; with `CC(=O)OC[C@H]1O[C@H](CC=NO[C@@H](C)c2cc(-c3c(C)cc(C)cc3C)no2)C=C[C@@H]1OC(C)=O`, -0.184; with `COc1ccc(-c2cnnc(CCCn3ccnc3-c3ccccc3)n2)cc1`, 0.314.

`O=C1C2=CC[C@H]3C(=O)N(c4ccc(F)cc4F)C(=O)[C@H]3[C@H]2[C@H](O)[C@@H]2O[C@H]12` displayed a composite z-score of 0.28. Take `COC(=O)CC=C[C@@H](C)[C@@H](C=NOC[C@@H](O)COCc1ccco1)OC`: the composite z-score is -0.302. The compound `COC(=O)[C@H](C)NC(=O)CCC1CC(OC(=O)NCc2cccc3ccccc23)CC2(CCCC(COC(=O)NCCCN3CCCC3=O)O2)O1` (stereo not given in full) came in with a composite z-score of 0.205. With `CCOC(=O)[C@H](CC(C)C)NC(=O)CCC1CC(OC(=O)NCc2ccc3c(c2)OCO3)CC2(CCCC(COC(=O)NCCc3ccccc3OC)O2)O1` (stereo not given in full) the figure was 0.08. The compound `CO[C@@H](C(C)C)[C@@H](C)C1OC(=O)CC1O` (stereo not given in full) displayed a composite z-score of -0.124. Then `Cc1ccc(C(C)C)n1C(=O)OC(C)(C)C`, with 0.211; and `CCOC(=O)[C@H](Cc1ccccc1)NC(=O)CCC1CC(OC(=O)NCc2ccc3c(c2)OCO3)CC2(CCCC(COC(=O)NCCOc3ccccc3)O2)O1` (stereo not given in full), with 0.0544; and `CSCC[C@@H]1NC(=O)CC=C[C@@H](C)COC(=O)[C@H](C)COC1=O`, with 0.624. Turning to `CO[C@H]1COC(=O)CCC[C@H](C)[C@@H](OC)COC(=O)CC=C[C@@H]1C`, the composite z-score was -0.0982. The compound `CC(C)[C@@H](OCc1ccccc1)[C@H](C)C=NO[C@@H](C)c1cn([C@H](CO)Cc2ccccc2)nn1` registered a composite z-score of -0.0307. In the case of `CCN1C(=O)[C@H]2[C@@H]3C(=CC[C@H]2C1=O)C(=O)[C@H]1O[C@H]1[C@H]3O`, the composite z-score is 0.116. With `CC(C)=CCCC(C)=CCON=C1C[C@@H](O)[C@@H](O)[C@@H]2[C@@H]3C(=O)N(C4CCCCC4)C(=O)[C@@H]3CC[C@H]12`, the composite z-score is 0.342. For `C=CC[C@@H]1C=C[C@H](ON=C[C@@H](NS(=O)(=O)c2ccc(C)cc2)[C@H](C)C=CCC(=O)OC)[C@@H](CO)O1`, the composite z-score was -0.116. `COC(=O)[C@H](C)NC(=O)CCC1CC(OC(=O)NCCc2ccc(F)cc2)CC2(CCCC(COC(=O)NCCOc3ccccc3)O2)O1` (stereo not given in full) had a composite z-score of 0.399. The compound `CO[C@@H]1COC(=O)[C@H](COCc2ccccc2)NC(=O)CC=C[C@@H](C)[C@H](OC)COC(=O)[C@@H](C)NC(=O)CC=C[C@H]1C` registered a composite z-score of -0.128. In the case of `CC(CCC(=O)OC[C@H]1O[C@H](C#Cc2ccccc2)C=C[C@@H]1Oc1ccc(C)cc1)=NOC[C@@H](C)[C@H](OCc1ccccc1)C(C)C`, the composite z-score was -0.174. `COC(=O)[C@H](C)NC(=O)CC=C[C@@H](C)[C@@H]1C=C[C@H](O)[C@@H](CO)O1` returned a composite z-score of 0.355.

`C=CC[C@@H]1C=C[C@H](ON=C(C)CCN2CCCc3nc(C)c(C)cc32)[C@@H](CO)O1` registered a composite z-score of 0.621. With `O=C1C=C[C@@H](O)[C@@H]2[C@@H]3C(=O)N(Cc4ccccc4)C(=O)[C@@H]3CC[C@@H]12`, the composite z-score was -0.0088.
